These results are taken from PubChem BioAssay (Tox21).

Where “and” joins values, the source holds several entries; their conditions need not be identical. Equal entries are not always repeated. Records with an inconclusive call do not appear. Some structures have more than one record in an assay (separate samples or runs), and their calls can disagree. Calls of active or inactive are those of the source. Calls follow the shape of the dose curve; as a rule, active = well fitted curve in the direction sought with a large enough effect in the repeat runs; inconclusive = weak or mixed curves; inactive = no such curve, though single readings can be large; an effect the other way counts as inactive or inconclusive.

The nature of test [1]: Human pregnane X receptor (PXR) small molecule agonists, qHTS cell viability counter screen (AID 1346977). Also: nearly all actives have a fitted effect of over 50% in size. The method in brief: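 HepG2 cells stably carrying the PXR-Luc reporter are cultured with 5% charcoal-stripped FBS and treated with compounds for 24hr. CellTiter-Fluor is added at 23hr and fluorescence is read after 1hr.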
A general note: In qHTS, concentration-response curves come from the screen itself.

The nature of test [2]: Caspase-3/7 induction in HepG2 cells by small molecules, qHTS assay (AID 1346978). Also: nearly all actives have a fitted effect of over 15% in size. The method, boiled down:
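Caspase-3/7 induction was measured by Caspase-Glo 3/7 luminescence (30 min, room temperature) after a 17 hr compound exposure of wild-type HepG2 cells seeded at 2,000 per well and pre-incubated 5 hr.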

A short description of test [3]: Caspase-3/7 induction in CHO-K1 cells by small molecules, qHTS cell viability counter screen (AID 1346979). Also: nearly all actives have a fitted effect of over 35% in size. The method, boiled down:
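Seeding: 1,500 CHO-K1 cells/well. Rest: 5hr, 37C. Treatment: compounds in DMSO, 16hr. Read: CellTiter-Fluor, 1hr, fluorescence.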

Test [4] is described as follows: Caspase-3/7 induction in CHO-K1 cells by small molecules, qHTS assay (AID 1346980). Also: nearly all actives have a fitted effect of over 15% in size. The method in brief:
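Luminescent Caspase-Glo 3/7 read (30min, room temperature) quantified apoptosis induction. Cells were wild-type CHO-K1, treated with compound for 17hr at 37 C and 5% CO2.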

Test [5] is described as follows: Caspase-3/7 induction in HepG2 cells by small molecules, qHTS cell viability counter screen (AID 1346981). Also: series mostly up to about 92 µM; nearly all actives have a fitted effect of over 30% in size. The method, boiled down: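 HepG2, WT, 2,000 cells/well; 5 hr pre-incubation 37 C/5% CO2; compound pin-transferred from DMSO; 16 hr exposure; CellTiter-Fluor, 1 hr; fluorescence read.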
Test [6] addresses Nuclear receptor subfamily 1 group I member 2 (Homo sapiens) (UniProt O75469). Description: Human pregnane X receptor (PXR) small molecule agonists, qHTS assay (AID 1346982). Also: nearly all actives have a fitted effect of over 35% in size. The method, boiled down:
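Luciferase signal from ONE-Glo (30 min, room temperature) measured activation of hPXR-driven CYP3A4 reporter expression in PXR-Luc HepG2 cells treated with compounds for 24 hr at 37 C.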

The target of test [7] is Nuclear receptor subfamily 1 group I member 2 (Rattus norvegicus) (UniProt Q9R1A7). Description: Rat pregnane X receptor (rPXR) activation by small molecules, qHTS assay (AID 1346983). Also: nearly all actives have a fitted effect of over 20% in size. Conditions: rPXR luciferase reporter cells, One-Glo luminescence, 24 h; stronger effect = higher value. The method, boiled down: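 Luminescent readout (One-Glo luciferase, 30 min room temperature) followed 24 hr compound treatment at 37 C of rPXR cells plated 2,000 per well and preincubated 5hr; qHTS format with compounds delivered in DMSO.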
Nuclear receptor subfamily 1 group I member 2 (Rattus norvegicus), sequence (Q9R1A7 whole entry, looked up): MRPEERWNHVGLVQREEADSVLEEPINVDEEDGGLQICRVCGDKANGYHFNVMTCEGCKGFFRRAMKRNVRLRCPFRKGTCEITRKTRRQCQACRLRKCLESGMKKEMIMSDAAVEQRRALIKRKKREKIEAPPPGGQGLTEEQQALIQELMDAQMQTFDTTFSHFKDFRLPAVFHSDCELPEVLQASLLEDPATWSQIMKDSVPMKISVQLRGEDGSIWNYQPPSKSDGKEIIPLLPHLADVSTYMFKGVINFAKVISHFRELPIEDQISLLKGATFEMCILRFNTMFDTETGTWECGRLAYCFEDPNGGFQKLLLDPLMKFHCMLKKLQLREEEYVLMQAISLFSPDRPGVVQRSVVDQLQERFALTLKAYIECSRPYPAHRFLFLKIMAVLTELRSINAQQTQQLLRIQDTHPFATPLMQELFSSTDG

The target in test [8] is Nuclear receptor subfamily 1 group I member 2 (Homo sapiens) (UniProt O75469). Description: CYP3A4 induction through human pregnane X receptor (PXR) by small molecules, qHTS assay (AID 1346984). Also: nearly all actives have a fitted effect of over 40% in size. The method, boiled down: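 Luminescence readout: luciferase signal after One-Glo (30 min, room temperature), following 3 h at 37C with 3uM final Luciferin-IPA P450 substrate. Cells were DPX-2 (HepG2, PXR/CYP3A4-luc co-transfected) dosed for 24 h.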
Nuclear receptor subfamily 1 group I member 2 (Homo sapiens), sequence (O75469 whole entry, looked up): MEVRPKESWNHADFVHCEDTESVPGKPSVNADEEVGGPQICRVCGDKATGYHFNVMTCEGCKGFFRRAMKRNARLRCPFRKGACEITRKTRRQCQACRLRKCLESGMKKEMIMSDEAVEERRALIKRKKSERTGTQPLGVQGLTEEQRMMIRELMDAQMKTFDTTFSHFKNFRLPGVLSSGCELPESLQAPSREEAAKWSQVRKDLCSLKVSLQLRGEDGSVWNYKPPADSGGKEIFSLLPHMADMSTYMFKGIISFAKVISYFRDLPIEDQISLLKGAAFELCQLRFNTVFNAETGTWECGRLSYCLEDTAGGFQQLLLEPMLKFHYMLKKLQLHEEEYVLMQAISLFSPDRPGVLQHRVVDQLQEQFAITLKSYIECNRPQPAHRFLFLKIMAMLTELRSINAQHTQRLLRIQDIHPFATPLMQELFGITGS

Test [9] shares this target. Description: Human pregnane X receptor (PXR) activation by small molecules, qHTS assay (AID 1346985). Also: nearly all actives have a fitted effect of over 40% in size. The method in brief:
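DPX-2 cells (HepG2 co-transfected with a PXR response element and a CYP3A4-promoter luciferase construct) were seeded at 2,000 per well, rested 5 hr at 37C, then exposed to DMSO-dissolved compounds for 24 hr. Activation was read as luciferase luminescence.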

The target in test [10] is Cytochrome P450 2D6 (Homo sapiens) (UniProt P10635). Description: Cytochrome P450 Family 2 Subfamily D Member 6 (CYP2D6) small molecule antagonists: luciferase reporter qHTS assay (AID 1671196). Also: series mostly up to about 120 µM; nearly all actives have a fitted effect of over 50% in size. The method in brief:
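Read-out is luminescence from luciferin formed by CYP2D6 turnover of a proluciferin substrate, recorded as relative luminescence units. Reactions ran 1 h at room temperature after NADPH regeneration solution was added.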

Test [11] has as its target Cytochrome P450 2C19 (Homo sapiens) (UniProt P33261). Description: Cytochrome P450 Family 2 Subfamily C Member 19 (CYP2C19) small molecule antagonists: luciferase reporter qHTS assay (AID 1671197). Also: nearly all actives have a fitted effect of over 65% in size. Also: potency is read from the fitted curve at half-maximal effect. The method in brief:
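Enzyme-substrate mix with proluciferin substrate (P450-Glo CYP2C19 system) preincubated with compounds 10 min at room temperature; NADPH regeneration solution added, 37C for 1 h; detection reagent stops reaction, luminescence read after 20 min. Ketoconazole positive control.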
In general terms: In a reporter assay the amount or activity of a reporter protein is the signal.

Test [12] deals with Cytochrome P450 2C9 (Homo sapiens) (UniProt P11712). Description: Cytochrome P450 Family 2 Subfamily C Member 9 (CYP2C9) small molecule antagonists: luciferase reporter qHTS assay (AID 1671198). Also: nearly all actives have a fitted effect of over 50% in size. Also: potency is read from the fitted curve at half-maximal effect. The method, boiled down:
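Enzyme-substrate mix preincubated with compound 10 min at room temperature; reaction started with NADPH regeneration solution, 1 h 37C. Luminescent luciferin product read after 20 min detection reagent.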

Test [13] addresses Cytochrome P450 1A2 (Homo sapiens) (UniProt P05177). Description: Cytochrome P450 Family 1 Subfamily A Member 2 (CYP1A2) small molecule antagonists: luciferase reporter qHTS assay (AID 1671199). Also: nearly all actives have a fitted effect of over 50% in size. Also: potency is read from the fitted curve at half-maximal effect. The method in brief:
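P450-Glo CYP1A2, 1536-well qHTS: enzyme/proluciferin substrate + cpd (DMSO), 10 min RT; NADPH regen, 1 h RT; detection reagent, 20 min; luminescence, RLU.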

In test [14] the target is Voltage-gated inwardly rectifying potassium channel KCNH2 (Homo sapiens) (UniProt Q12809). Description: Human Ether-a-go-go-Related Gene (hERG) channel small molecule antagonists: fluorescence cell-based qHTS assay (AID 1671200). The method in brief: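 First, 1000 cells per well are seeded and cultured overnight at 37 C. Next, FluxOR II dye is loaded for 1 h at room temperature, protected from light. After 10 more minutes, stimulus is added and fluorescence is read.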
Voltage-gated inwardly rectifying potassium channel KCNH2 (Homo sapiens), sequence (Q12809 whole entry, looked up): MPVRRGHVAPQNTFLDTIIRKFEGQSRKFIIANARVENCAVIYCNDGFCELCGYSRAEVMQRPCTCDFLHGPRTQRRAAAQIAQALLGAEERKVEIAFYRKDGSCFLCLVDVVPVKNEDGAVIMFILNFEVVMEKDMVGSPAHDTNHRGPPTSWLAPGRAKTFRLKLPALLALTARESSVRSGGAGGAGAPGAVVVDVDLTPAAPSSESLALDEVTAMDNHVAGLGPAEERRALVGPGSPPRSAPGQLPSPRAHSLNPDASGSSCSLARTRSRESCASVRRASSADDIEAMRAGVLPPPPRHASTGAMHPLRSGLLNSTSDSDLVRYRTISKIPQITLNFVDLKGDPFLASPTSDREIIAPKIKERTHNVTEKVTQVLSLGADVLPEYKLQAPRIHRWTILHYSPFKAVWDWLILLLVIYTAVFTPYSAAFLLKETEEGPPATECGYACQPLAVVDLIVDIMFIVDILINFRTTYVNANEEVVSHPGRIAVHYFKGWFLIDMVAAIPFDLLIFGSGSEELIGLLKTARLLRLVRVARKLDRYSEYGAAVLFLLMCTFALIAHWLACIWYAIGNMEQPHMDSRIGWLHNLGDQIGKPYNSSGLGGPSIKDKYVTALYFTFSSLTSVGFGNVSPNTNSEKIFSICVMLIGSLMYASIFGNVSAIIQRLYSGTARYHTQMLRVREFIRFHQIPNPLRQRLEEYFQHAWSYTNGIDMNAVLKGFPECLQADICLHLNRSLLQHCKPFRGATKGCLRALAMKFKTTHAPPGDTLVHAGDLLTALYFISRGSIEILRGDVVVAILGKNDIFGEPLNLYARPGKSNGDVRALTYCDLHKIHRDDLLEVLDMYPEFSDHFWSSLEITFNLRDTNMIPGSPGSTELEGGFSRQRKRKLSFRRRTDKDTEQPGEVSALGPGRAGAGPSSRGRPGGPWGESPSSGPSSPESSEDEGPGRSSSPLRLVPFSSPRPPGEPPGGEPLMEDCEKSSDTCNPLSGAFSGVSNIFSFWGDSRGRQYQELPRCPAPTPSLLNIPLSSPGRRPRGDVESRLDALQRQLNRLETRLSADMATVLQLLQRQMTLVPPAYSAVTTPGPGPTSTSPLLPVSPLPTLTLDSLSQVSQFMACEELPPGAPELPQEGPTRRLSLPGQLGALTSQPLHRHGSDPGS
In general terms: hERG is a cardiac potassium channel; its block is linked to QT prolongation.

Test [15] concerns the target Cytochrome P450 3A4 (Homo sapiens) (UniProt P08684). Description: Cytochrome P450 Family 3 Subfamily A Member 4 (CYP3A4) small molecule antagonists: luciferase reporter qHTS assay (AID 1671201). The method in brief: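 Enzyme and proluciferin substrate are mixed with test chemicals for 10 min, then NADPH regeneration system drives turnover for 1 h at room temperature. A detection reagent halts the reaction; luminescence after 20 min gives relative activity.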
% is scaled to controls: 0 for no effect and ±100 for the full control effect.

Cytochrome P450 3A4 (Homo sapiens), sequence (P08684 whole entry, looked up): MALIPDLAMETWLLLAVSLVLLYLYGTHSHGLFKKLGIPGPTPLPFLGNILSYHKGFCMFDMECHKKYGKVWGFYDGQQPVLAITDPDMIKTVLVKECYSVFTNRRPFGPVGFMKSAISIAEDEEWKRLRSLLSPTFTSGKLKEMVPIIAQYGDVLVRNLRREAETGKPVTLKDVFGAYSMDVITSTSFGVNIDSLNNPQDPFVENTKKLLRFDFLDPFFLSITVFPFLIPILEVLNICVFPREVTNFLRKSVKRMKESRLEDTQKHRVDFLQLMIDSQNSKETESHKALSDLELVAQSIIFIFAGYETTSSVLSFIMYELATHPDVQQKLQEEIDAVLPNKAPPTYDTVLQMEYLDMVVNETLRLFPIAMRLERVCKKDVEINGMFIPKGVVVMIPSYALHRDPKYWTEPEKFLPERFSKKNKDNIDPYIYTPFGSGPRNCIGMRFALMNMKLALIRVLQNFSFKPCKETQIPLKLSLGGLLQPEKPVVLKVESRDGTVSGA
Cytochrome P450 2C19 (Homo sapiens), sequence (P33261 whole entry, looked up): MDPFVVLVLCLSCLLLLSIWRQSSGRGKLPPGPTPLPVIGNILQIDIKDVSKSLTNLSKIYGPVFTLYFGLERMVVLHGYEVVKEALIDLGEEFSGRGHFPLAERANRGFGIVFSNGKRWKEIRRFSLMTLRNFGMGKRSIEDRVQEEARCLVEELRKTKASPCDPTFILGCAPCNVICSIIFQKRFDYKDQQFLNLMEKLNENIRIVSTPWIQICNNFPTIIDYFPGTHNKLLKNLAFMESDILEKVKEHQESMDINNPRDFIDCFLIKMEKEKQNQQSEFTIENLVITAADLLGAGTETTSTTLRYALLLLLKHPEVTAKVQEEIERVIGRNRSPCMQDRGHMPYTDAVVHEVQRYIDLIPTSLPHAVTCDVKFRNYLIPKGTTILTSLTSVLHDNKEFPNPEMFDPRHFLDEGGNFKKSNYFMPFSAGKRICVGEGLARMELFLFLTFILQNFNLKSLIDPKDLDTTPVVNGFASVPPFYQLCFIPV
Cytochrome P450 2D6 (Homo sapiens), sequence (P10635 whole entry, looked up): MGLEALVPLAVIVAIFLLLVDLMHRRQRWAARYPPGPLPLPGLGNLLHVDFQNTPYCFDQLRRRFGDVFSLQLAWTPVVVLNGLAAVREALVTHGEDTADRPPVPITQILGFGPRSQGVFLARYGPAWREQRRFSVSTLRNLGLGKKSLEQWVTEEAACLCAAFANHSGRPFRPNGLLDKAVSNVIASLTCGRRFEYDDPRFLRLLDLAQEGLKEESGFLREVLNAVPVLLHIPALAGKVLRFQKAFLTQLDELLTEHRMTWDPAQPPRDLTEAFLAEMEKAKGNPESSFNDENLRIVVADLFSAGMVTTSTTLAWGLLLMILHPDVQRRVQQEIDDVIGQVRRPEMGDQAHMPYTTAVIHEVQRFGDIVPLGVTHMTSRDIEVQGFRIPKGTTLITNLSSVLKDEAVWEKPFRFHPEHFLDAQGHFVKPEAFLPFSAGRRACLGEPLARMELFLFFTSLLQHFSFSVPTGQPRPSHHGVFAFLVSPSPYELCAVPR
Cytochrome P450 2C9 (Homo sapiens), sequence (P11712 whole entry, looked up): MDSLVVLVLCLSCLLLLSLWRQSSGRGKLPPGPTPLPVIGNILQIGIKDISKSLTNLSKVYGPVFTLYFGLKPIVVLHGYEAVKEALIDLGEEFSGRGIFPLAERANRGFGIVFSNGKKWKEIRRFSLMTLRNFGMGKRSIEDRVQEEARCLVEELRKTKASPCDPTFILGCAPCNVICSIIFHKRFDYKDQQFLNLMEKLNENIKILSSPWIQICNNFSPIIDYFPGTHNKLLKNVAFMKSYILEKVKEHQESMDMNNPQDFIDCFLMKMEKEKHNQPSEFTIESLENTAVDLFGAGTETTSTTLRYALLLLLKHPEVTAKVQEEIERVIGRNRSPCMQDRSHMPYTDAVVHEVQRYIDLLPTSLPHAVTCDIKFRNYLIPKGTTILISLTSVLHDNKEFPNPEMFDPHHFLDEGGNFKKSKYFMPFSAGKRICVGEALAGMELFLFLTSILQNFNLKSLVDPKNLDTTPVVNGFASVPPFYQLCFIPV
Cytochrome P450 1A2 (Homo sapiens), sequence (P05177 whole entry, looked up): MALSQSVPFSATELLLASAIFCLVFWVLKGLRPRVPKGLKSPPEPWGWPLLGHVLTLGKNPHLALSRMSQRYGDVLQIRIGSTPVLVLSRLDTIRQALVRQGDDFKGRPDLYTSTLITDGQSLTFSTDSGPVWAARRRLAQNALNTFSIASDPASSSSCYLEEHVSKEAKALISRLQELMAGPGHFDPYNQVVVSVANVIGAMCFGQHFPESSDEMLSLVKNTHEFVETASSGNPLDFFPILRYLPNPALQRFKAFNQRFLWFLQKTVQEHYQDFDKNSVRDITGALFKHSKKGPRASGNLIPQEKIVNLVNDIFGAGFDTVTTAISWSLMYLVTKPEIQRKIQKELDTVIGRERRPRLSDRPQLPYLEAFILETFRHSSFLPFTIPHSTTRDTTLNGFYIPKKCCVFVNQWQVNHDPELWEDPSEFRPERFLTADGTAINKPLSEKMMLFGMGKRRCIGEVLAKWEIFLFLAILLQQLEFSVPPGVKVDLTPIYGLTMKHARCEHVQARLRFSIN

On to `O=C(O)CCCCC(=O)O`, for which the Potency result in test [1], in test [2], in [3], in test [5], in [6] and in test [9] was “inactive” each time. For the same compound, the Potency result in [10], in test [11], in test [12], in test [13] and in test [15] was “inactive” in each case. The outcome in [4], in test [8] and in [14] was inactive. Also, the max activation in test [7] was -1.24% (inactive).
Turning to `O=C(O)c1cccnc1`, the Potency entry in [1], in test [2], in [3] and in [5] was “inactive” each time. Further, the compound was classed as inactive in [4] and in [14].
On to `Cc1ccc(C)c(OCCCC(C)(C)C(=O)O)c1`, for which the Potency entry in test [1], in [2], in test [3], in test [5], in [6] and in test [10] was “inactive” throughout. Besides, the Potency entry in [15] was “inactive”. Further, the call in [4] and in test [14] was inactive. The Potency in test [11] is 50.6 µM (active) and 56.4 µM (active) and inactive; in [12], 31.9 µM (active) and 35.6 µM (active) and 17.4 µM (active); in test [13], 71 µM (active) and inactive.
As to `Nc1ccc(S(=O)(=O)c2ccc(N)cc2)cc1`, the Potency result in test [1], in [2], in test [3], in test [5], in [6] and in test [10] was “inactive” in each case. Moreover, the Potency entry in test [12], in test [13] and in test [15] was “inactive” throughout. Besides, the compound was called inactive in test [4] and in [14].
As for `CCCCC(CC)COC(=O)/C=C/c1ccc(OC)cc1` (stereo unspecified), the Potency result in test [1], in test [2], in test [3], in test [5], in [6] and in test [9] was “inactive” each time. The Potency entry in test [10] and in [15] was “inactive” throughout. Further, the compound was called inactive in [4], in test [8] and in test [14]. Besides, the Potency was 39.8 µM (active) and 25.2 µM (active) and 24.5 µM (active) in [11]; 19.9 µM (active) and 12.6 µM (active) and 11 µM (active) in test [12]; 19.9 µM (active) and 12.6 µM (active) and 13.8 µM (active) in test [13].
For `C/C=C/c1ccc(OC)cc1`, the Potency result in [1], in [2], in test [3], in test [5], in [6] and in test [9] was “inactive” throughout. Besides, in [10], the Potency result was “inactive”. In addition, the result in test [4], in [8] and in test [14] was inactive. Moreover, the max activation in test [7] was -1.43% (inactive). In addition, the Potency result in test [11] was “inactive and 21.9 µM (active)”; in test [12] it was “inactive and 13.8 µM (active)”; in test [13], “inactive and 17.4 µM (active)”.
Turning to `O=c1ccc2ccccc2o1`, the Potency entry in test [1], in [2], in [3], in [5], in test [6] and in [9] was “inactive” in each case. Besides, the Potency entry in test [10], in test [11], in [12] and in [15] was “inactive” throughout. The outcome in test [4], in test [8] and in test [14] was inactive. The Potency in [13] was 36.3 µM (active) and 31.7 µM (active) and inactive.
